The source of these data is PubChem BioAssay (EPA / NIEHS).

Results filed as inconclusive are left out. Activity calls are given as the source filed them. How the source made its calls, unless noted: active means hit-call score of the fitted dose curve at least 0.9, where 1 is the maximum; inconclusive means response in the unintended direction; inactive means score below 0.9.

The target in test [1] is Estrogen-related receptor gamma (Homo sapiens) (UniProt P62508). The test can be described thus: ATG_ERRg_TRANS: Attagene TRANS-FACTORIAL HepG2 Assay for human Estrogen-Related Receptor gamma (ERRg) (AID 2282977).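 Further: hits increase reporter signal over DMSO so potencies reflect activators.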 To be noted: HepG2 Attagene TRANS reporter, ERRg transactivation. The gist of the method:
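Exogenous NR-Gal4 chimera activity measured as reporter transcript induction after 24 h in transiently transfected HepG2 cells. RNA reverse-transcribed, PCR-amplified, 6-FAM-labelled and resolved by capillary electrophoresis; increase over DMSO baseline.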

In test [2] the target is Oxysterols receptor LXR-alpha (Homo sapiens) (UniProt Q13133). The test can be described thus: ATG_LXRa_TRANS: Attagene TRANS-FACTORIAL HepG2 Assay for human Liver X Receptor alpha (LXRa) (AID 2282980). To be noted: HepG2 Attagene TRANS reporter, LXRa transactivation. The essentials: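 In this multiplexed TRANS system, compounds act on HepG2 cells carrying GAL4-UAS reporter units and a receptor-GAL4 fusion for 24 h. Induced reporter RNA is amplified, fluorescently labelled and sized by capillary electrophoresis, with DMSO as baseline.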

For test [3], the target named is Oxysterols receptor LXR-beta (Homo sapiens) (UniProt P55055). The test can be described thus: ATG_LXRb_TRANS: Attagene TRANS-FACTORIAL HepG2 Assay for human Liver X Receptor beta (LXRb) (AID 2282981). To be noted: HepG2 Attagene TRANS GAL4-LXRb reporter, mRNA. The gist of the method:
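After 24 h chemical treatment of transfected HepG2 cells carrying exogenous NR-Gal4 chimeras, reporter mRNA was quantified by fluorescent RT-PCR and capillary electrophoresis; activity taken as increase over DMSO controls.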

A short description of test [4]: ATG_M_06_TRANS: Attagene TRANS-FACTORIAL HepG2 Assay for M06 Transcription Factor (Internal Marker) (AID 2282983).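 Further: reporter transcript level by RT-PCR then capillary electrophoresis fluorescence.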 To be noted: HepG2 Attagene TRANS M06 internal marker reporter. The essentials:
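Multi-reporter-transfected HepG2, 24 h treatment; reporter transcripts quantified via RT-PCR, primer-extension labelling and CE. DMSO-normalized gain-of-signal fit.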

A short description of test [5]: ATG_M_32_TRANS: Attagene TRANS-FACTORIAL HepG2 Assay for M32 Transcription Factor (Internal Marker) (AID 2282984).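 On outcome: transcript level of a background control reporter unit measured by RT-PCR and capillary electrophoresis.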 To be noted: HepG2 Attagene TRANS M32 internal marker reporter. The gist of the method:
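Internal background reporter in transfected HepG2: after 24 h chemical exposure, RNA reverse-transcribed, reporter cDNA amplified, fluorescently labelled and HpaI-cut, then sized by capillary electrophoresis. Gain of signal fitted against DMSO control.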

Test [6] concerns the target Nuclear receptor subfamily 4 group A member 2 (Homo sapiens) (UniProt P43354). The test can be described thus: ATG_NURR1_TRANS: Attagene TRANS-FACTORIAL HepG2 Assay for human Nuclear Receptor Related Protein 1 (NURR1) (AID 2282985). To be noted: HepG2 Attagene TRANS reporter, mRNA readout. The gist of the method: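 Reporter transcript induction, measured by RT-PCR with fluorescent labelling, HpaI digestion and capillary electrophoresis, after 24 hr dosing of human HepG2 cells transiently expressing an exogenous NR-Gal4 fusion with GAL4-UAS-driven reporters; DMSO as baseline.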

Test [7] has as its target Transcriptional activator Myb (Homo sapiens) (UniProt P10242). The test can be described thus: ATG_Myb_CIS: Attagene CIS-FACTORIAL HepG2 Assay for human Myeloblastosis (Myb) Proto-Oncogene Transcription Factor (AID 2282986; active means hit-call score of the fitted dose curve at least 0.9, where 1 is the maximum; inactive means score below 0.9). To be noted: HepG2 Attagene CIS-FACTORIAL Myb reporter transcription; actives raise or lower the signal. The essentials:
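HepG2 cells were transiently transfected with cis-regulated multiple reporter transcription units reflecting endogenous Myb activity, then exposed to compound for 24 hours. Reporter mRNA was measured by RT-PCR with capillary electrophoresis; bidirectional fitting versus DMSO baseline.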

For test [8], the target named is Hepatocyte nuclear factor 4-alpha (Homo sapiens) (UniProt P41235). In words: ATG_HNF4a_TRANS: Attagene TRANS-FACTORIAL HepG2 Assay for human Hepatocyte Nuclear Factor 4 alpha (HNF4a) (AID 2282982). To be noted: HepG2 HNF4a transactivation reporter, mRNA readout. The essentials:
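Activity of an exogenous HNF4a–Gal4 fusion scored as induced GAL4-UAS reporter transcripts after 24 h chemical exposure of transfected human HepG2 cells. Read-out via RT-PCR with 6-FAM labelling and capillary electrophoresis; rise over DMSO baseline.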

Test [9] concerns the target Glucocorticoid receptor (Homo sapiens) (UniProt P04150). In words: ATG_GR_TRANS: Attagene TRANS-FACTORIAL HepG2 Assay for human Glucocorticoid Receptor (GR) (AID 2282978).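 Further: activators score as hits since higher reporter transcript over DMSO is fitted.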 To be noted: HepG2 Attagene TRANS GR reporter, mRNA transcription. The essentials:
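HepG2 cells transiently transfected with multiplexed reporter units in which chimeric NR-GAL4 proteins drive GAL4-UAS reporters; 24 h compound exposure. Reporter mRNA measured by RT-PCR, 6-FAM labelling, HpaI digestion and capillary electrophoresis; gain-of-signal fitted versus DMSO.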

Test [10] concerns the target Bile acid receptor (Homo sapiens) (UniProt Q96RI1). The test can be described thus: ATG_FXR_TRANS: Attagene TRANS-FACTORIAL HepG2 Assay for Farnesoid X Receptor (FXR) (AID 2282979).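 Further: hits raise reporter mRNA above DMSO so AC50 marks FXR activation.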 To be noted: HepG2 Attagene TRANS FXR-GAL4 reporter transcription. The essentials: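 After 24 h chemical treatment of transfected HepG2 cells, GAL4-UAS reporter transcripts driven by an exogenous FXR-GAL4 fusion were measured by RT-PCR and capillary electrophoresis. Increases over DMSO were fitted.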

The AC50 is the concentration giving half of the maximal activity seen.

Chain of Nuclear receptor subfamily 4 group A member 2 (Homo sapiens) (P43354 whole entry, looked up, the tested form may be a part): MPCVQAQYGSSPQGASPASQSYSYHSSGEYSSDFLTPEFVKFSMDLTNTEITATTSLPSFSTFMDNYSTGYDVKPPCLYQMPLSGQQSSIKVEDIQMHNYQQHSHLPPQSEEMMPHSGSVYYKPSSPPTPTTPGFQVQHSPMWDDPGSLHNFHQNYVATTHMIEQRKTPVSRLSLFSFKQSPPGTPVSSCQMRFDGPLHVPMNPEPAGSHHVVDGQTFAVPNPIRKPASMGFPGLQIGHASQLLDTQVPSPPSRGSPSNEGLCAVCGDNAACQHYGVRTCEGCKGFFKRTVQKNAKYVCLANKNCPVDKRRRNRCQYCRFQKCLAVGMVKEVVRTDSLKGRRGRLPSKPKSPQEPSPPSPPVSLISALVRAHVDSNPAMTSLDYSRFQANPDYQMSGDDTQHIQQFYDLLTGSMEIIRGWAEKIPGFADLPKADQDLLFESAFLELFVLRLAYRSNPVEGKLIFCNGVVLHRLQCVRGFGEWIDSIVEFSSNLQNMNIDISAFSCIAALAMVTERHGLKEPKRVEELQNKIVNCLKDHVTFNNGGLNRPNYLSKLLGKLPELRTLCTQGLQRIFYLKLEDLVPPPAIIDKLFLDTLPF
Chain of Oxysterols receptor LXR-alpha (Homo sapiens) (Q13133 whole entry, looked up, the tested form may be a part): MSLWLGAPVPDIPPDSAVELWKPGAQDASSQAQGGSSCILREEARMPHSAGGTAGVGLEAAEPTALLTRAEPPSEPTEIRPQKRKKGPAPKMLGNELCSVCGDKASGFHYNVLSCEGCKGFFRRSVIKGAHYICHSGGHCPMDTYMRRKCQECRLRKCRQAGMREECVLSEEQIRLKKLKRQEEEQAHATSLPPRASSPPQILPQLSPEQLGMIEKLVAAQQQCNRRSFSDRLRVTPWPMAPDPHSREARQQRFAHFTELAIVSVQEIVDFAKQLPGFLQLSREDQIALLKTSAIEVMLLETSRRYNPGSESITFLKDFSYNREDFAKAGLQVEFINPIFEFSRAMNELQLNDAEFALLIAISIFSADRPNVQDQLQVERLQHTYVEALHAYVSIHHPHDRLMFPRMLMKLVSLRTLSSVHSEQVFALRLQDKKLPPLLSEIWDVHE
Chain of Oxysterols receptor LXR-beta (Homo sapiens) (P55055 whole entry, looked up, the tested form may be a part): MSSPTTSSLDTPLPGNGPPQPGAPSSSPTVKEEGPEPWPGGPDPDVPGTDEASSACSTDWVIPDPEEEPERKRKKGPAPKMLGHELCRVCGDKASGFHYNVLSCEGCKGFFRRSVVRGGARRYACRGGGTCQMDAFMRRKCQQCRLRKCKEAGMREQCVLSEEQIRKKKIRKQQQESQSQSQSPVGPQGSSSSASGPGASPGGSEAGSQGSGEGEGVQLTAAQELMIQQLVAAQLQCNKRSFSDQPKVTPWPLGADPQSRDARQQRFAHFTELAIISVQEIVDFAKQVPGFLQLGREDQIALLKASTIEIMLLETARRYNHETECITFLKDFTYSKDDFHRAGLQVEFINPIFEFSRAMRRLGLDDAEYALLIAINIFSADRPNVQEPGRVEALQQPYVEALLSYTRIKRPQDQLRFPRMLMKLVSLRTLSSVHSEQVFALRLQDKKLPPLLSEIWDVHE
Chain of Hepatocyte nuclear factor 4-alpha (Homo sapiens) (P41235 whole entry, looked up, the tested form may be a part): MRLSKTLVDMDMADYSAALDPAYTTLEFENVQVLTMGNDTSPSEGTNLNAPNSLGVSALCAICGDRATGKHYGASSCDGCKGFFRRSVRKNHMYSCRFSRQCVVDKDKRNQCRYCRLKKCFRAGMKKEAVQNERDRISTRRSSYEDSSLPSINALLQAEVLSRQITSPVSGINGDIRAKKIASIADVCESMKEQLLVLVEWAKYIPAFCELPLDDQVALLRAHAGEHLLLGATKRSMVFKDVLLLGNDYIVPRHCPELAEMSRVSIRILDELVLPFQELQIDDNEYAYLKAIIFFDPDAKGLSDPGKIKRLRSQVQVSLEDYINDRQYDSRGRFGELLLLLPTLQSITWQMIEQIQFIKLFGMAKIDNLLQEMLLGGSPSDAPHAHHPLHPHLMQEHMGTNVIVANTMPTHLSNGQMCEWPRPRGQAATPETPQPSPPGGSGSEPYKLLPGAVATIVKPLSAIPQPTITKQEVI
Chain of Transcriptional activator Myb (Homo sapiens) (P10242 whole entry, looked up): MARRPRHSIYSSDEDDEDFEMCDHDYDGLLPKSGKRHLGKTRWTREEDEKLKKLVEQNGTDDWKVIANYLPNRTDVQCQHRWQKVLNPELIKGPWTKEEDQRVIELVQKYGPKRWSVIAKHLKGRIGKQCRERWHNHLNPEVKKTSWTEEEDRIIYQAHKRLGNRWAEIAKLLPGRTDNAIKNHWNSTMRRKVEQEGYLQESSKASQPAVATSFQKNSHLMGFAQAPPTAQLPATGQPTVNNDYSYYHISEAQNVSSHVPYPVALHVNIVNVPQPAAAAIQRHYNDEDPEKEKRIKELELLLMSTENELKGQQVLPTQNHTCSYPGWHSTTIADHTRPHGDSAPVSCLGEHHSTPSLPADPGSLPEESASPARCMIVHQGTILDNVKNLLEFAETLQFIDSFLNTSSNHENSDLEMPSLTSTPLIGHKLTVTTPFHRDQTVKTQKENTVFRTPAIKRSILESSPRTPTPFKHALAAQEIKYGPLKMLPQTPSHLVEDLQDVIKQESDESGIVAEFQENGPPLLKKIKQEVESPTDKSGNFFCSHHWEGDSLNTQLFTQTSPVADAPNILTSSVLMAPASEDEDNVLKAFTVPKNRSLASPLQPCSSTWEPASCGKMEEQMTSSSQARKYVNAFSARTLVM
Chain of Estrogen-related receptor gamma (Homo sapiens) (P62508 whole entry, looked up, the tested form may be a part): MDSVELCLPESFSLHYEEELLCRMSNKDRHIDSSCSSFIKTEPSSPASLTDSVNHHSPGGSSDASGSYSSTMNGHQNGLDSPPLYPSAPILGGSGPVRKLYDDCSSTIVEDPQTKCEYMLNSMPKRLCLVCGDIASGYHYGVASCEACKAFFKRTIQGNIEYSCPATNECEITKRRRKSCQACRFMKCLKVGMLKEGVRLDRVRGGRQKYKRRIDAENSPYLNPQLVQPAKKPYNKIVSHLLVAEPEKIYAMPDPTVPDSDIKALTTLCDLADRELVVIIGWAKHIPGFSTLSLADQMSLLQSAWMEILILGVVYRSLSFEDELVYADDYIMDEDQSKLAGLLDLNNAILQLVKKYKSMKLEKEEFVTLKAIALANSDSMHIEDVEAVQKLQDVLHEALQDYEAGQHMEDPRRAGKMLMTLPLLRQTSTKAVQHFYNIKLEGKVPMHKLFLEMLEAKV
Chain of Glucocorticoid receptor (Homo sapiens) (P04150 whole entry, looked up, the tested form may be a part): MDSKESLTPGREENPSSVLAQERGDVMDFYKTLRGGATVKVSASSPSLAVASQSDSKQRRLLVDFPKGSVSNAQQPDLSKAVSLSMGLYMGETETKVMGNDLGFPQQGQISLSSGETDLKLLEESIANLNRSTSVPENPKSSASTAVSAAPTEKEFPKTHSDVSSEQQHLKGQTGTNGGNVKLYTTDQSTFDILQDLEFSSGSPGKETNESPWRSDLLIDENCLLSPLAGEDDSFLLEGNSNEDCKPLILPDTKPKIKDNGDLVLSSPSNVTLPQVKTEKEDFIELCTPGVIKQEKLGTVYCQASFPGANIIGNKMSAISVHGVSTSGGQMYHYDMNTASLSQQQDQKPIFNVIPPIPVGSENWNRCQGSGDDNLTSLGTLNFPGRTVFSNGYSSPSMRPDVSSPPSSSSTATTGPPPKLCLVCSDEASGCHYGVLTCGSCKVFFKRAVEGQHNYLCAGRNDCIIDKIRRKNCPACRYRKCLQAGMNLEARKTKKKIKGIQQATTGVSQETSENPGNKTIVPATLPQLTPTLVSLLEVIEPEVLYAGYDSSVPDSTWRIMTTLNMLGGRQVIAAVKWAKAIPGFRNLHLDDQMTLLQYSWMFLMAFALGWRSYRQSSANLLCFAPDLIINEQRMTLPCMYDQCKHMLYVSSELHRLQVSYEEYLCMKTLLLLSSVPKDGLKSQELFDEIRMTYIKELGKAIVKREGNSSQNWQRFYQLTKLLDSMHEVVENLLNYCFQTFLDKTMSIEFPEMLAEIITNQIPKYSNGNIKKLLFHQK
Chain of Bile acid receptor (Homo sapiens) (Q96RI1 whole entry, looked up, the tested form may be a part): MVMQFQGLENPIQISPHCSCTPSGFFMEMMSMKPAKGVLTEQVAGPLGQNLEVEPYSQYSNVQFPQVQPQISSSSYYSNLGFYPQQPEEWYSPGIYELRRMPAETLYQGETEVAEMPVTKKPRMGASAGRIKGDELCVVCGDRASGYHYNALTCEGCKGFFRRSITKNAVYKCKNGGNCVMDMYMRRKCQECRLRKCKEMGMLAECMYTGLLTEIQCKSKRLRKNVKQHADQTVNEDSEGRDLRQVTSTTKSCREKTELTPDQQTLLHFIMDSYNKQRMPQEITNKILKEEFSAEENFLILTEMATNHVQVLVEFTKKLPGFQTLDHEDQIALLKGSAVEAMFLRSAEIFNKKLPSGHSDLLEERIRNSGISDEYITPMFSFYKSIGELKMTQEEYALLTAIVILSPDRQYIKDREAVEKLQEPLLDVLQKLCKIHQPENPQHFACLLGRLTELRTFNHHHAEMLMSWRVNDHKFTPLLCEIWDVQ

On to `CC(C)c1cccc(C(C)C)c1N`, for which the call in test [1], in test [2], in [3], in test [4], in test [5] and in test [6] was inactive. In addition, the compound was called inactive in [7].

Turning to `Cn1cccc1`, the result in [1], in test [2], in test [8] and in [7] was inactive.

On to `CCc1cccc(CC)c1`, for which the outcome in [9], in test [10], in [2], in test [4] and in [7] was inactive.

With `CC1(C)CCC[C@]2(C)[C@H]3CC(=O)O[C@]3(C)CC[C@@H]12`, the outcome in test [9], in test [10], in test [2], in test [3], in test [5] and in test [7] was inactive.

In the case of `CC(C)OC(=O)c1ccccc1`, the compound was called inactive in test [1], in test [4] and in [7].

In the case of `c1ccc(-c2nc3ccccc3[nH]2)cc1`, the call in [9], in test [10], in test [2], in test [3], in test [8] and in [5] was inactive. The outcome in [6] and in test [7] was inactive.

On to `C=CCCCCCCCCC=O`, for which the compound was classed as inactive in test [1], in test [2], in test [8], in test [4], in test [5] and in test [6]. Moreover, in test [7], the compound was classed as inactive.

`c1ccc2sc(SSN3CCOCC3)nc2c1`: the call in test [1], in test [2], in [3], in test [4], in test [6] and in test [7] was inactive.

As for `O=C(O)c1cc(O)c2ccccc2c1O`, the result in test [1], in test [2], in test [3], in test [4] and in test [5] was inactive. For the same compound, the AC50 in test [6] is 1.1 µM (active).

In the case of `C/C=C/C=C/CCCCCCCO`, the outcome in test [9], in test [10], in test [2], in test [3], in test [8] and in [6] was inactive. For the same compound, the concentration at half-maximal activity (AC50) in test [5] was 100 µM (active).

For the compound `CCOC(=O)[C@H](O)[C@@H](O)C(=O)OCC`, the result in test [9], in test [2], in test [3], in [5], in test [6] and in [7] was inactive.

Regarding `Cc1cc(=O)[nH]c(=O)[nH]1`, the result in test [9], in test [2], in test [4], in [5] and in test [7] was inactive.

As to `O=C(OCCc1ccccc1)c1ccccc1`, the compound was classed as inactive in test [9], in test [2], in test [5], in test [6] and in [7].
